Experimental data as given in PubChem BioAssay (EPA / NIEHS).
Active and inactive are the calls of the source. The calls were made as follows: active = hit-call score of the fitted dose curve at least 0.9, where 1 is the maximum; inactive = score below 0.9.

Read-out: Cytochrome P450 3A7 (Homo sapiens) (UniProt P24462)
Assay: LTEA_HepaRG_CYP3A7: Life Technologies and Expression Analysis (LTEA) Assay for CYP3A7 using HepaRG (AID 2283492)
Details: mRNA level, 48 h; actives raise or lower the signal
Procedure: LTEA_HepaRG is a cell based, multiplexed-readout assay that uses HepaRG, a human liver cell line, with measurements taken at 48 hours after chemical dosing on a 96-well plate.LTEA_HepaRG_CYP3A7 is one of 102 assay component(s) measured in the LTEA HepaRG cell culture assay. It is a marker of NR mediated metabolism/Undifferentiated hepatocyte.Data from the assay component LTEA_HepaRG_CYP3A7 was analyzed into 1 endpoint. This assay endpoint, LTEA_HepaRG_CYP3A7, was analyzed with bidirectional fitting relative to DMSO as the negative control and baseline of activity. Using a type of inducible reporter, measures of mRNA induction for gain or loss-of-signal activity can be used to understand regulation of transcription factor activity. To generalize the intended target to other relatable targets, this assay endpoint is annotated to the cyp intended target family, where the subfamily is xenobiotic metabolism.
A total of 1060 chemcials from the ToxCast library were tested in eight-point concentration-response experiments. Cell culture and cytotoxicity assays were conducted at Thermo Fisher Scientific's Custom Services facility (Madison, WI). A single lot of human HepaRG cells (Thermo Fisher Scientific, Frederick, MD) was used for the cell culture experiments. 96-well format collagen type I coated plates of human HepaRG cells were prepared using established methods. Briefly, cryopreserved HepaRG cells were thawed, plated at a density of approximately 100,000 cells/well in HepaRG Thaw, Plate, and General Purpose media (HPRG770, Thermo Fisher Scientific), and incubated for 48 hours. 0.5% DMSO was selected as vehicle control to balance the requisite need of DMSO in HepaRG cultures to maintain differentiation (for example, baseline metabolism, proportions of hepatocytes vs. cholangiocytes), while enabling further hepatic receptor pathway activation (for example, PXR and CAR) in response to chemical exposure. 48 hours after plating, the culture medium was replaced with HepaRG Serum-Free Incudtion Media. Cells were exposed to each test chemical in duplicate and maintained in CO2 incubators for another 48 hours. Chemical plates were thawed to room temperature and 200x concentrations of treatment groups were prepared. 8-point conentration-reponse curves were made with the highest exposure at 100 uM, followed by half-log dilutions, all in 0.5% DMSO. Each test plate contained variouse controls, induction positive controls (1mM phenobarbital), cytotoxicity positive controls ([…] aflatoxin B1), vehicle controls (0.5% DMSO), and total lysis controls (0.5% DMSO). Cell morphology images were taken using an Essen IncuCyte FLR automated microscope, with six 96-well plates imaged in about 24 minutes. Images were captured and exported and JPEG files. Spent culture media was transfered to black-well plates for the LDH assay, and remaining media was sorted at -80 C for later use. Cells were treated with RLT buffer and frozen until shipped for gene expression analysis. Total RNA was isolated from the cell suspension in 75 uL of Buffer RLT (Qiagen, Germantown, MD 20874) by Quintiles/Expression Analysis (Durham, NC) using a custom isolation procedure. Total RNA from each plate well was transferred to a preamplification plate. Fluidigm's 96.96 Dynamic ArrayTM (Fluidigm, Amsterdam, the Netherlands) technology was used for gene expression analyses by quantitative reverse transcription polymerase chain reaction (qRT-PCR, performed by Quintiles/Expression Analysis, Durham, NC)89. Standard TaqManTM Assays (Applied Biosystems/ThermoFisher Scientific, Foster City, CA) were used to assess the expression of 93 genes selected based on their selectivity and sensitivity to important hepatic receptors known to be modulated by environmental chemicals; importance in human hepatocyte functionality; and hepatotoxicity. […]

Chain of Cytochrome P450 3A7 (Homo sapiens) (P24462 whole entry, looked up): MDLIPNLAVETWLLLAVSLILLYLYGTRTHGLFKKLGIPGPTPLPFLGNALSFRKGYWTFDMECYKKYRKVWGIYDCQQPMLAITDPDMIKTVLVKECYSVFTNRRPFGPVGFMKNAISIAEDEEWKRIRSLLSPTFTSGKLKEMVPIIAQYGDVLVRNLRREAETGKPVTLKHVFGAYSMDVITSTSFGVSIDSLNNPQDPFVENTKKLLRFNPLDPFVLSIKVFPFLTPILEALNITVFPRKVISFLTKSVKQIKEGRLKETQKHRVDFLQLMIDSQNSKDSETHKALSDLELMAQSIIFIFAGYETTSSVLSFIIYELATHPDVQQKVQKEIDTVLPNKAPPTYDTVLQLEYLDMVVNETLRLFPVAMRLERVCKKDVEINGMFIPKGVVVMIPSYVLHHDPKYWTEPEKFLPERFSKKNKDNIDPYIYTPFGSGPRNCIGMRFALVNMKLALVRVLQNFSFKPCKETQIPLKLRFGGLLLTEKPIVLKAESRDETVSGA

Structure (SMILES)	outcome	AC50
Cc1ccc(N)cc1O	inactive	
O=C(NS(=O)(=O)/C=C/c1ccccc1)c1ccc(F)cc1Cl		28.7 µM (active)
COc1ccc2sc(C(=O)Nc3nnn[nH]3)c(OC(C)C)c2c1		87.2 µM (active)
COc1cccc(-c2ccc(/C=C\CN3CCCCCC3)cc2Cl)c1		81.9 µM (active)
CCOC(=O)c1ccc(C2CCC(NC[C@H](O)COc3ccc(O)c(NS(C)(=O)=O)c3)CC2)cc1 (stereo not given in full)	inactive	
CC1=CC(=O)CC(C)(C)C1	inactive	
C=CCCCCCCCCC(=O)O	inactive	
O=C(O)CCN(C1(C(=O)NO)CCCC1)S(=O)(=O)c1ccc(Oc2ccc(F)cc2)cc1	inactive	
O=C(O)c1cccc(Oc2ccccc2)c1	inactive	
CCCCC(CC)COC(=O)CCCCCCCCC(=O)OCC(CC)CCCC (stereo not given)	inactive	
COc1ccc(/C=C/S(=O)(=O)NC(=O)c2ccc(C)cc2Cl)cc1		20.1 µM (active)
C[C@](N)(Cc1ccc(O)c(O)c1)C(=O)O	inactive	
CN(C)c1ccc(N=NS(=O)(=O)O)cc1	inactive	
On1ccccc1=S	inactive	
CN(C)c1ccc(Cc2ccc(N(C)C)cc2)cc1		11.6 µM (active)
CC(=O)c1ccc2c(c1)[C@H](NC(=O)c1ccc(F)cc1)[C@@H](O)C(C)(C)O2		34.2 µM (active)
CC(=O)OCCC(C)C	inactive	
CC(C)CCO	inactive	
CCOCCOCCOCCO	inactive	
CNS(=O)(=O)c1cc(C(=O)N2CCC(CCN3C4CCC3CC(n3c(C)nc5ccccc53)C4)(c3cccc(F)c3)CC2)c(Cl)cc1F (stereo not given)		9.92 µM (active)

Structure (SMILES)	outcome	AC50
Cc1ccc(S(=O)(=O)O)cc1C	inactive	
CC(O)CN(CCN(CC(C)O)CC(C)O)CC(C)O (stereo not given)	inactive	
O=c1[nH]c2ccc(S(=O)CCN3CCC(Cc4ccc(F)cc4)CC3)cc2o1 (stereo not given)		90.1 µM (active)
COC(=O)c1ccccc1O	inactive	
Cc1ccc(C)c(O)c1	inactive	
CC/C(=C\C(=N/O)C(N)=O)C(C)[N+](=O)[O-] (stereo not given)	inactive	
COC(=O)c1c(Cl)c(Cl)c(C(=O)OC)c(Cl)c1Cl	inactive	
CCCCCCCCCCCCc1ccccc1	inactive	
COCCOCCOCCOC	inactive	
CCn1nc(Cc2ccccc2)cc1C1CCN(C[C@H]2C[C@H](N(C)[C@@H](C(=O)O)C(C)C)C[C@@H]2c2cccc(F)c2)CC1	inactive	
Cn1c(=O)cc(Oc2ccc(F)cc2F)c2cnc(NCC(C)(C)O)nc21		28.9 µM (active)
CC(C)=CCCC(C)CCO (stereo not given)	inactive	
O=C1OC(=O)C2C3C=CC(C3)C12 (stereo not given)	inactive	
CC[C@H]1CC[C@H](NCc2cc3c(cc2OC)[C@H]2C[C@H]2C(=O)N3C)[C@H](c2ccccc2)N1		8.34 µM (active)
CCCCCCCCCCCCCCCO	inactive	
C=CC(=C)CCC=C(C)C	inactive	
O=C(CCCCCCCCc1cccnc1)N1CCC(C=C(c2ccccc2)c2ccccc2)CC1	inactive	
Clc1nc(Cl)c(Cl)c(Cl)c1Cl	inactive	
CC(C)c1cccc(C(C)C)c1N1C(=O)c2ccc(O)cc2C1=O		87.9 µM (active)
O=C(O)CC(O)C(=O)O (stereo not given)	inactive	
